Measurements reported in PubChem BioAssay (NCATS).
Inconclusive results are not listed. The source made the active and inactive calls. Unless noted, the call rests on the fitted dose curve; in most records, active means well fitted activation curve with a large enough effect in the main read-out, with a control signal flat (not every such curve was filed as active); inconclusive means small, poorly fitted or top-dose-only effect, or effect the other way, or a change in a side signal; inactive means flat fitted curve, though single readings scatter.

target: Mitogen-activated protein kinase 10 (Mus musculus) (UniProt Q61831); test: JNK3 AlphaScreen Assay (AID 530; active means well fitted curve in either direction with a large enough effect, not every such curve was filed as active;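 further: kinase came from lysate of stimulated human HepG2 cells; signal reports phosphorylation of biotinylated GST-cJun 1-79 at Ser73 with 10 µM ATP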); settings: JNK3 lysate, c-Jun phosphorylation; series mostly up to 57.1 µM
Outline: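 qHTS format: compounds tested as titrations against IL-1beta/TNF-alpha-activated HepG2 lysate JNK3 with biotin-GST-cJun substrate and 10 uM ATP at room temperature. Loss of anti-phospho-cJun AlphaScreen signal indicates inhibition.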

Potency, inactive:
C[C@@]1(C(NC(=O)c2ccc(-c3ccccc3)cc2)c2ccc(Cl)cc2)C[C@H]1C1CCCCC1 (some centres undefined), CCC[C@@H]1C[C@@]1(CCC)C(NC(=O)c1ccc(-c2ccccc2)cc1)c1cccc(Cl)c1 (some centres undefined), CC1=C(C(=O)OCc2ccccc2)C(c2ccccc2)NC(=O)N1CCCCCC(=O)O (centres undefined), COC(=O)[C@@]1(Cc2ccc(F)cc2)[C@H]2c3cc(C(=O)N(C)C)n(C)c3C[C@H]2CN1C(=O)c1ccccc1, C[C@@H](C(=O)Nc1ccc2ccccc2c1)[C@@H]1C[C@@]1(C)[C@@H](NC(=O)Oc1ccc(F)cc1)c1ccccc1, COC(=O)[C@@]1(Cc2ccc(F)cc2)[C@H]2c3cc(C(=O)N4CCCC4)n(Cc4ccc(OC(F)(F)F)cc4)c3C[C@H]2CN1C(=O)c1ccccc1, COCCn1c(C(=O)N2CCCC2)cc2c1C[C@H]1CN(C(=O)c3ccccc3)[C@@](Cc3ccc(F)cc3)(C(=O)OC)[C@@H]21, C[C@@H](C(=O)Nc1ccc2ccccc2c1)[C@@H]1C[C@@]1(C)[C@@H](NS(=O)(=O)c1ccc(-c2ccccc2)cc1)c1ccccc1, CCC#CCOCC(=S)Nc1ccccc1, O=C(Nc1ccc2ccccc2c1)[C@@H]1C[C@H]1[C@@H](NP(=O)(c1ccccc1)c1ccccc1)c1ccccc1, C[C@@H](C(=O)Nc1ccc2ccccc2c1)[C@H]1C[C@]1(C)[C@H](NC(=O)OCc1ccccc1)c1ccccc1, C[C@@H](C(=O)Nc1ccc2ccccc2c1)[C@@H]1C[C@@]1(C)[C@@H](NC(=O)c1ccncc1Cl)c1ccccc1, COC(=O)[C@@]1(Cc2ccc(OC)cc2)[C@H]2c3cc(C(=O)N4CCCC4)n(CCc4c[nH]c5ccc(OC)cc45)c3C[C@H]2CN1C(=O)c1ccccc1, COC(=O)[C@@]1(Cc2ccc(F)cc2)[C@H]2c3cc(C(=O)N4CCCC4)n(Cc4ccccc4)c3C[C@H]2CN1C(=O)c1ccccc1, CCC#CCOCC(=O)Nc1ccccc1, COC(=O)[C@@]1(Cc2ccc(F)cc2)[C@H]2c3cc(C(=O)N(C)C)n(Cc4cccc5ccccc45)c3C[C@H]2CN1C(=O)c1ccccc1, COC(=O)[C@@]1(Cc2ccc(OC)cc2)[C@H]2c3cc(C(=O)N4CCCC4)n(Cc4c(CO)[nH]cc(C)c4=O)c3C[C@H]2CN1C(=O)c1ccccc1, CCCc1cc2c(n1Cc1cc(F)cc(F)c1)C(C)C1CN(C(=O)c3ccccc3)C(C)(C(=O)OC)C21 (centres undefined), CC(=O)N1CC2(CC2)CC1c1ccccc1 (centres undefined), COC(=O)[C@@]1(Cc2ccc(F)cc2)[C@H]2c3cc(C(=O)N(C)C)n(CCc4c[nH]c5ccc(OC)cc45)c3C[C@H]2CN1C(=O)c1ccccc1, COC(=O)[C@@H]1C[C@H]1[C@@H](NC(=O)Oc1ccc(F)cc1)c1ccccc1, CCCC/C=C/C(NC(=O)c1ccc(-c2ccccc2)cc1)c1ccccc1 (centres undefined), C[C@@H](C(=O)O)[C@@H]1C[C@@]1(C)[C@@H](NC(=O)OCc1ccccc1)c1ccccc1, COC(=O)[C@@]1(Cc2ccc(F)cc2)[C@H]2c3cc(C(=O)N4CCCC4)n(CCF)c3C[C@H]2CN1C(=O)c1ccccc1, O=C(N[C@@H](c1ccccc1)[C@@H]1C[C@H]1C(=O)O)OCc1ccccc1, COC(=O)[C@@H]1C[C@H]1[C@@H](NC(=O)OCc1ccccc1)c1ccccc1

target: 3',5'-cyclic-AMP phosphodiesterase 4B (Homo sapiens) (UniProt Q07343); test: qHTS Assay for Inhibitors of PDE-IV (AID 607); settings: HEK293 ACTOne CNG channel cells, membrane potential fluorescence; series mostly up to 22.9 µM
Outline: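 Cell-based read-out of cAMP via a modified cyclic nucleotide-gated channel and membrane potential dye (535/590 nm) in HEK293 cells expressing PDE4 endogenously. Compounds tested up to 22.9 uM final; 100 uM RO 20-1724 reference.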

Sequence of 3',5'-cyclic-AMP phosphodiesterase 4B (Homo sapiens) (Q07343 whole entry, looked up): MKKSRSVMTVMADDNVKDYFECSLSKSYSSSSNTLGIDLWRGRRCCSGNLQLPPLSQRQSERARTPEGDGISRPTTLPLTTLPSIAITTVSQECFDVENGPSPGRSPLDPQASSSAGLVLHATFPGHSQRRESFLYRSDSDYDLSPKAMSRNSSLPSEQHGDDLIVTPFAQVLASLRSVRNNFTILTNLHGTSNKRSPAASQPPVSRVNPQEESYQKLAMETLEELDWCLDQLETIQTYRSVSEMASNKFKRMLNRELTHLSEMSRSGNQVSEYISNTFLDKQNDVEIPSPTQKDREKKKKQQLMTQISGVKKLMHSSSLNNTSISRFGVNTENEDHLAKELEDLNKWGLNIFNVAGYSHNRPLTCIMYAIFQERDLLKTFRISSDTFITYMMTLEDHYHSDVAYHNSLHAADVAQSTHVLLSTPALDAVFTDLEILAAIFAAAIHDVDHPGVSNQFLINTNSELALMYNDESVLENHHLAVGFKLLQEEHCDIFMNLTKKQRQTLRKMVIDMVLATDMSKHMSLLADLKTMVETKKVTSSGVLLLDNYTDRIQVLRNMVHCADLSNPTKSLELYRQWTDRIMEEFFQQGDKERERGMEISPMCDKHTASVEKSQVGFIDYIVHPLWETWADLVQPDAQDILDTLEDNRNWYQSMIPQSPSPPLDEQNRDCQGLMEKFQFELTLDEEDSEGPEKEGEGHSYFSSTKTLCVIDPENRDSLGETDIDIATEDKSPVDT

Potency, inactive:
CC(Cc1ccccc1)C(=O)NCc1ccccn1 (centres undefined), COC(=O)[C@@]1(Cc2ccc(F)cc2)[C@H]2c3cc(C(=O)N4CCCC4)n(CCO)c3C[C@H]2CN1C(=O)c1ccccc1, COC(=O)[C@@]1(Cc2ccc(F)cc2)[C@H]2c3cc(C(=O)N(C)C)n(Cc4cc(F)c(F)c(F)c4)c3C[C@H]2CN1C(=O)c1ccccc1, CCc1c2c(nc3cccc(OC)c13)OC(CC)C2 (centres undefined), COC(=O)[C@@]1(Cc2ccc(F)cc2)[C@H]2c3cc(C(=O)N4CCCC4)n(Cc4cccc5ccccc45)c3C[C@H]2CN1C(=O)c1ccccc1, CCCC1(C(=O)OC)C=C2C(=C(C)C(=O)C2C)CN1 (centres undefined), COC(=O)[C@@]1(Cc2ccccc2)[C@H]2c3cc(C(=O)N(C)C)n(CCN4CNCC4=O)c3C[C@H]2CN1C(=O)c1ccccc1, CC1(C)S[C@@H]2[C@@H](NC(=O)[C@@H](N)c3ccccc3)C(=O)N2[C@H]1C(=O)O, COC(=O)[C@@]1(Cc2ccccc2)[C@H]2c3cc(C(=O)N4CCCC4)n(Cc4ccc(OC)c(OC)c4)c3C[C@H]2CN1C(=O)c1ccccc1, C[C@@]1(C(NC(=O)c2ccccc2)c2ccc(-c3ccccc3)cc2)C[C@H]1C1CCCCC1 (some centres undefined), CCCC[C@@H]1C[C@H]1C(NC(=O)c1ccc(-c2ccccc2)cc1)c1ccc(-c2ccccc2)cc1 (some centres undefined), COC(=O)C1(Cc2ccccc2)C=C2C(=C(C)C(=O)C2C)CN1 (centres undefined), C[C@@]1(C(NC(=O)c2ccc(-c3ccccc3)cc2)c2ccc(Cl)cc2)C[C@H]1C1CCCCC1 (some centres undefined), CCC[C@@H]1C[C@@]1(CCC)C(NC(=O)c1ccc(-c2ccccc2)cc1)c1cccc(Cl)c1 (some centres undefined), CC1=C(C(=O)OCc2ccccc2)C(c2ccccc2)NC(=O)N1CCCCCC(=O)O (centres undefined), COC(=O)[C@@]1(Cc2ccc(F)cc2)[C@H]2c3cc(C(=O)N(C)C)n(C)c3C[C@H]2CN1C(=O)c1ccccc1, C[C@@H](C(=O)Nc1ccc2ccccc2c1)[C@@H]1C[C@@]1(C)[C@@H](NC(=O)Oc1ccc(F)cc1)c1ccccc1, COC(=O)[C@@]1(Cc2ccc(F)cc2)[C@H]2c3cc(C(=O)N4CCCC4)n(Cc4ccc(OC(F)(F)F)cc4)c3C[C@H]2CN1C(=O)c1ccccc1, COCCn1c(C(=O)N2CCCC2)cc2c1C[C@H]1CN(C(=O)c3ccccc3)[C@@](Cc3ccc(F)cc3)(C(=O)OC)[C@@H]21, C[C@@H](C(=O)Nc1ccc2ccccc2c1)[C@@H]1C[C@@]1(C)[C@@H](NS(=O)(=O)c1ccc(-c2ccccc2)cc1)c1ccccc1, CCC#CCOCC(=S)Nc1ccccc1, O=C(Nc1ccc2ccccc2c1)[C@@H]1C[C@H]1[C@@H](NP(=O)(c1ccccc1)c1ccccc1)c1ccccc1, C[C@@H](C(=O)Nc1ccc2ccccc2c1)[C@H]1C[C@]1(C)[C@H](NC(=O)OCc1ccccc1)c1ccccc1, C[C@@H](C(=O)Nc1ccc2ccccc2c1)[C@@H]1C[C@@]1(C)[C@@H](NC(=O)c1ccncc1Cl)c1ccccc1, COC(=O)[C@@]1(Cc2ccc(OC)cc2)[C@H]2c3cc(C(=O)N4CCCC4)n(CCc4c[nH]c5ccc(OC)cc45)c3C[C@H]2CN1C(=O)c1ccccc1, COC(=O)[C@@]1(Cc2ccc(F)cc2)[C@H]2c3cc(C(=O)N4CCCC4)n(Cc4ccccc4)c3C[C@H]2CN1C(=O)c1ccccc1, CCC#CCOCC(=O)Nc1ccccc1, COC(=O)[C@@]1(Cc2ccc(F)cc2)[C@H]2c3cc(C(=O)N(C)C)n(Cc4cccc5ccccc45)c3C[C@H]2CN1C(=O)c1ccccc1, COC(=O)[C@@]1(Cc2ccc(OC)cc2)[C@H]2c3cc(C(=O)N4CCCC4)n(Cc4c(CO)[nH]cc(C)c4=O)c3C[C@H]2CN1C(=O)c1ccccc1, CCCc1cc2c(n1Cc1cc(F)cc(F)c1)C(C)C1CN(C(=O)c3ccccc3)C(C)(C(=O)OC)C21 (centres undefined), CC(=O)N1CC2(CC2)CC1c1ccccc1 (centres undefined), COC(=O)[C@@]1(Cc2ccc(F)cc2)[C@H]2c3cc(C(=O)N(C)C)n(CCc4c[nH]c5ccc(OC)cc45)c3C[C@H]2CN1C(=O)c1ccccc1, COC(=O)[C@@H]1C[C@H]1[C@@H](NC(=O)Oc1ccc(F)cc1)c1ccccc1, CCCC/C=C/C(NC(=O)c1ccc(-c2ccccc2)cc1)c1ccccc1 (centres undefined), C[C@@H](C(=O)O)[C@@H]1C[C@@]1(C)[C@@H](NC(=O)OCc1ccccc1)c1ccccc1, COC(=O)[C@@]1(Cc2ccc(F)cc2)[C@H]2c3cc(C(=O)N4CCCC4)n(CCF)c3C[C@H]2CN1C(=O)c1ccccc1, O=C(N[C@@H](c1ccccc1)[C@@H]1C[C@H]1C(=O)O)OCc1ccccc1, COC(=O)[C@@H]1C[C@H]1[C@@H](NC(=O)OCc1ccccc1)c1ccccc1
